# Source: PubChem BioAssay AID1956 (SRMLSC, 2009)
# “And” between values parts separate entries of the source, which are not always exact repeats. Equal entries are not always repeated. About 10 (0.005%) of roughly 220,000 compounds were called active. Cut-off read from the data, not from the text of the source: active = maximum fold increase above about 1.5; inconclusive = no clear call, values can overlap the other calls; inactive = below that; tested in PC3 cells. A selection follows.
# Assay: enhancers of HSV replication in host cells, fold increase, host cell viability (AID 1956)
# Details: HSV replication augmentation in cells; fold increase: measured here: primary screen fold increase 10 uM, at 10 µM, stronger effect = higher value; maximum fold increase: at 0.098 µM, stronger effect = higher value; viability: measured here: host cell viability series, at 25 µM, stronger effect = lower value
SMILES,fold increase,outcome
CC(=O)NC(=S)Nc1ccc(NC(=O)c2cccnc2)cc1,0.97,inactive
COc1ccc(/C=N/n2nnnc2N)cc1OC,0.91,inactive
Cc1ccc(/C=N/NC(=S)NC2CCCCC2)o1,0.99,inactive
O=C(O)C1CCN(C(=O)c2cc(F)cc3c2OCOC3)CC1,1.05,inactive
C[C@H]1CC[C@]2(O[C@@H](CCO)C[C@@H](O)[C@@H]2O)O1,0.79,inactive
O=C(O)CCCCCCCCCC[n+]1ccccc1,0.88,inactive
COc1ccc2c(c1)CCNC2Cc1ccc(OC)c(O)c1 (stereo not drawn),0.84,inactive
O=C1c2ccccc2S(=O)(=O)c2cc(N3CCN(c4ccccn4)CC3)ccc21,0.92,inactive
CCOC(=O)c1ccc(NC(=O)c2c(N)n(C)c(=O)[nH]c2=O)cc1,0.86,inactive
COC(=O)c1cc(NC(=O)c2cc(C(C)(C)C)nn2Cc2cccc(C)c2)ccc1N1CCOCC1,0.93,inactive
COc1ccc(-c2csc(NC3OC(=O)c4ccccc43)n2)cc1 (stereo not drawn),0.65,inactive
O=C(O)Cc1csc(-c2cccc(Oc3ccccc3)c2)n1,1.01 and 0.89,inactive
Cc1ccc(CNC(=O)c2ccc3c(c2)S(=O)(=O)c2ccccc2C3=O)cc1,0.82,inactive
O=C(Cc1ccccc1)Nc1c(Cl)ccc2nsnc12,1.01,inactive
COc1ccc(Cl)cc1CSc1ncn[nH]1,0.97,inactive
Cc1c(NC(=O)C(=O)N/N=C/c2cccs2)c(=O)n(-c2ccccc2)n1C,0.92,inactive
O=C(NC1CC1)C1=C[C@H](c2coc3ccccc3c2=O)C[C@H](OCCCCO)O1,0.73,inactive
CC(C)Cc1ccc(C(C)C(=N)N)cc1 (stereo not drawn),0.92,inactive
CC(C)(C)n1nc(Cc2cccc3ccccc23)c(C#N)c1N,0.79,inactive
Oc1ccc(-c2nnc(Nc3ccccc3)c3ccccc23)cc1,0.8,inactive

SMILES,fold increase,outcome
CC1(C)CC(N2CCN(C(c3ccccc3)c3ccccc3)CC2)=CC(=[N+]2CCCCC2)C1,0.65,inactive
C#CCOCCOCCOCCNc1nc(N2CCN(C(=O)C([C@@H](C)CC)n3cc(C(N)COC(=O)C(F)(F)F)nn3)CC2)nc(N2CCN(C(=O)[C@H](Cc3ccc(O)cc3)n3cc(C(N)[C@H](C)CC)nn3)CC2)n1 (stereo partly drawn),0.87,inactive
C#CCNC(=O)[C@H](Cc1ccc(C(=O)c2ccccc2)cc1)NC(=O)OC(C)(C)C,0.7,inactive
COc1ccccc1-n1cn[nH]c1=S,0.88,inactive
O=C(O)CCn1c(O)c(C=C2N=c3ccccc3=N2)sc1=S,1.18,inactive
Cc1nc(Cl)c(C#N)c2c1CCCC2,0.96,inactive
O=c1[nH]snc1-c1c(Cl)cccc1Cl,0.9,inactive
C[C@@H](NC(=O)OC(C)(C)C)c1nnc(S(=O)(=O)Cc2ccccc2)o1,0.98,inactive
OCC[C@H]1C[C@H](O)[C@@H](O)[C@]2(CCCCO2)O1,0.79,inactive
CCCCCCCCCCCCN1[C@@H](CC(C)=O)c2cc(F)cc(F)c2S1(=O)=O,0.93,inactive
COc1ccc(CN2[C@@H](CC(=O)O)c3cc(F)ccc3S2(=O)=O)cc1,0.82,inactive
C=CCC(Nc1ccccc1)c1cccc(OC)c1OC (stereo not drawn),0.99,inactive
COc1ccc(CNC(=O)C2(CC3CC(c4ccccc4)=NO3)CCN(C(=O)c3cccc(O)c3)CC2)cc1 (stereo not drawn),0.88,inactive
CC1CCN(Cc2nc(-c3ccc(Cl)cc3)no2)CC1,0.99,inactive
NC(=O)NC(=O)CSc1nc2cc([N+](=O)[O-])ccc2n1-c1cccc(C(F)(F)F)c1,0.9,inactive
COc1ccc(N2C(=O)C3C(C2=O)C(C(=O)c2ccccc2)N2CCCC32)cc1 (stereo not drawn),1.02,inactive
Cc1ccccc1NC(=O)Nc1ccccc1N1CCCCC1,0.85,inactive
CCCC[C@@H]1CN=C(N)N1CCc1cccc(F)c1,0.84,inactive
C/C=C(/C)C(=O)O[C@@H]1c2cc3c(c4c2[C@@]2(CO4)C(=O)C(OC)=C(OC)C=C2C[C@@H](C)[C@H]1C)OCO3,0.75,inactive
CC1Cc2ccccc2N1CC(=O)Nc1ccc(S(N)(=O)=O)cc1 (stereo not drawn),1.03,inactive

SMILES,fold increase,outcome
O=C(Nc1nnc(COc2ccccc2)s1)Nc1ccccc1F,0.9,inactive
COc1ccc(COCCN2CCN(S(=O)(=O)c3ccccc3)CCC2=O)cc1,0.895,inactive
N/C(=N\OC(=O)CCn1cccc(C(F)(F)F)c1=O)c1ccc(OC(F)(F)F)cc1,0.99,inactive
C=CC(COCc1ccccc1)N(Cc1ccccc1)S(=O)(=O)c1ccccc1Br (stereo not drawn),1.29,inactive
Cc1cc(C(=O)NNS(=O)(=O)c2ccccc2C(F)(F)F)nn1C(C)(C)C,1,inactive
CC1(C)S[C@@H]2[C@H](N=CN3CCCCCC3)C(=O)N2[C@H]1C(=O)O,0.85,inactive
CN(C)N=Nc1ccc2nc[nH]c2c1,1.29,inactive
O=C(O)C1CCN(c2ccc([N+](=O)[O-])cc2[N+](=O)[O-])CC1,0.9,inactive
CCOC(=O)c1ccc(NC(=O)c2nc[nH]c2C(=O)NCc2ccccc2)cc1,0.92,inactive
CC(C)(C)Oc1ccccc1Nc1nc(NCCO)nc(N2CCCC2)n1,0.69,inactive
CCOC(=O)C1Nc2ccc(C(F)(F)F)cc2C2C=CCC12 (stereo not drawn),0.82,inactive
O=[N+]([O-])c1ccc(N/N=C/c2ccccc2)cc1,1.08,inactive
O=c1c2c3c(sc2n(CCN2CCCC2)c(=O)n1Cc1ccccc1)CCCCC3,0.84,inactive
Cc1ccc(NC(=O)/C(=C/c2ccc([N+](=O)[O-])cc2)NC(=O)c2ccccc2)cc1,0.83,inactive
COc1ccc2[nH]c(=S)cc(C)c2c1,1.08,inactive
CCOC(=O)C1CCN(c2c(Nc3cc(C)cc(C)c3)c(=O)c2=O)CC1,0.95,inactive
CC(NC(=S)Nc1ccccc1)C(c1cccs1)N1CCOCC1 (stereo not drawn),1,inactive
Cc1nc(-c2ccc(Cl)cc2)sc1C1(C)CC(c2ccc(Br)cc2)=NO1 (stereo not drawn),0.87,inactive
CCOC(=O)/C=C/c1ccc(C(F)(F)F)cc1S(=O)(=O)NC(C)(C)C,0.67,inactive
